# Reference: article PMC7862700, “An all-to-all approach to the identification of sequence-specific readers for epigenetic DNA modifications on cytosine”
# Tests used:
# Experiment in all cases: DAPPL (digital affinity profiling via proximity ligation, sequencing); 10 mM Tris-HCl pH 7.5, 50 mM NaCl, 1 mM DTT, 4% glycerol, room temperature, 30 min; GST-TFs on glutathione beads, 16-mer random dsDNA library, 0.1% formaldehyde crosslink after washing; high values mean tight binding
# FLI1 = molecular target: T1, FLI1 (Homo sapiens, UniProt Q01543 1-452); details: protein: recombinant; tags: N-terminal GST; dsDNA, one strand shown
# T1 sequence: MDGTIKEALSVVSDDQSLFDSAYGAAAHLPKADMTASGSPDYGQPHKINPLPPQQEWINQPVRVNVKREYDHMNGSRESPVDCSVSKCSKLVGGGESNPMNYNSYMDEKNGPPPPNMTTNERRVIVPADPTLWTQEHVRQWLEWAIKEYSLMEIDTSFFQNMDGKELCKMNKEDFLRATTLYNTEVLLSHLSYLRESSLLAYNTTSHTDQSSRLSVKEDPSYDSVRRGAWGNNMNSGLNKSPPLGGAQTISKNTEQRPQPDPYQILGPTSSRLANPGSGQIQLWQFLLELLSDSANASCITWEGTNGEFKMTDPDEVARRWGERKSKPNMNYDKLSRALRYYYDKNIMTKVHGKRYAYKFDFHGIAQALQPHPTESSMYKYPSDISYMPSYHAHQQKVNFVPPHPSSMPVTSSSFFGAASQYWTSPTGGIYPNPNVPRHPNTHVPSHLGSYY
# In short: (§1)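 The binding signal reported is, for every hexamer, its read frequency for a factor over its read frequency for the tag-only sample. Reads came from pools of yeast-expressed, GST-fused human transcription factors on glutathione beads, barcoded with DNA and mixed with that sample, which were incubated with 200 nmole of a random double-stranded 16-mer DNA library in Tris/NaCl/DTT/glycerol buffer at room temperature for 30 min. After washing, the pools were crosslinked with 0.1% formaldehyde, proximity-ligated with BsaI/T4 ligase for 1 h at 37 °C, PCR-amplified and sequenced on an Illumina NextSeq500.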
# ELK1 = molecular target: T2, ELK1 (Homo sapiens, UniProt P19419 1-428); details: protein: recombinant; tags: N-terminal GST; dsDNA, one strand shown
# T2 sequence: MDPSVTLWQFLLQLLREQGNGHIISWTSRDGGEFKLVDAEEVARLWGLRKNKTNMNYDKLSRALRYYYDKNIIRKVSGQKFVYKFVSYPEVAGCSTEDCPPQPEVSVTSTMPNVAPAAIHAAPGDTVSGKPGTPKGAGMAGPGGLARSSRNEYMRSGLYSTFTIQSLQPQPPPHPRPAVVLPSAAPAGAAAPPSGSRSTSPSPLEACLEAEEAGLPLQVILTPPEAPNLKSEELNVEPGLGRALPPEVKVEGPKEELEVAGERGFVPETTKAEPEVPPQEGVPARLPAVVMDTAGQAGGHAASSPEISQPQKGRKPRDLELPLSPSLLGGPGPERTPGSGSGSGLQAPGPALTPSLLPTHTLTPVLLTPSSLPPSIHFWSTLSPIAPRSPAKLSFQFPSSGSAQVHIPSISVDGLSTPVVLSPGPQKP
# In short: as §1
# GABPA = molecular target: T3, GABPA (Homo sapiens, UniProt Q06546 1-454); details: protein: recombinant; tags: N-terminal GST; dsDNA, one strand shown
# T3 sequence: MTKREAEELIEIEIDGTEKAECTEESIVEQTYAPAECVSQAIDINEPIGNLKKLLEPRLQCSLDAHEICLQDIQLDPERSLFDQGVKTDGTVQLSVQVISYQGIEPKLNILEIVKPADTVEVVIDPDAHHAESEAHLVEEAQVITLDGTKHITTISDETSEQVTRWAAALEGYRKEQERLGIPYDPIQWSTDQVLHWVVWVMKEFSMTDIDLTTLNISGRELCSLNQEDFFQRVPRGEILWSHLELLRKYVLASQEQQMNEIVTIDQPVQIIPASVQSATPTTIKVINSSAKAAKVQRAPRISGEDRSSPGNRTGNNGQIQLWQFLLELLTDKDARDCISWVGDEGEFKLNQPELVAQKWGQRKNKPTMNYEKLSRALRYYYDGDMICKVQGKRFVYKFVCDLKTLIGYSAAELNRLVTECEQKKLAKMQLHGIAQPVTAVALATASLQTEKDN
# In short: as §1
# ERG = molecular target: T4, ERG (Homo sapiens, UniProt P11308 1-479); details: protein: recombinant; tags: N-terminal GST; dsDNA, one strand shown
# T4 sequence: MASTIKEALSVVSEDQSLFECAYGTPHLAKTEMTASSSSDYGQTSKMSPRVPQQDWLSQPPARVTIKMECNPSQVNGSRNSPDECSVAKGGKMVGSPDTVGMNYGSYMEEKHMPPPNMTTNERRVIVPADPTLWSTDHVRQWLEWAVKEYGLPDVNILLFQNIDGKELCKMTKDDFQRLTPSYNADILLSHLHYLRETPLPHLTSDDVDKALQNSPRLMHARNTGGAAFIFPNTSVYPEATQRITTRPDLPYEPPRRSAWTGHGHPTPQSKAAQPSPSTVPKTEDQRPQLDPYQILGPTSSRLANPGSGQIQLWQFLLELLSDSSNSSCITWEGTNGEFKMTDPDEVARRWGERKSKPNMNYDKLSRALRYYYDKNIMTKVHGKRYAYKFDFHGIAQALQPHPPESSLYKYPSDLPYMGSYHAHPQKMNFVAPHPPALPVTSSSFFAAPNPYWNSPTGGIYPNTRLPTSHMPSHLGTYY
# In short: as §1
# ELF1 = ELF1 (Homo sapiens, UniProt P32519 1-619); details: protein: recombinant; tags: N-terminal GST; dsDNA, one strand shown
# Sequence of ELF1 (P32519 whole entry): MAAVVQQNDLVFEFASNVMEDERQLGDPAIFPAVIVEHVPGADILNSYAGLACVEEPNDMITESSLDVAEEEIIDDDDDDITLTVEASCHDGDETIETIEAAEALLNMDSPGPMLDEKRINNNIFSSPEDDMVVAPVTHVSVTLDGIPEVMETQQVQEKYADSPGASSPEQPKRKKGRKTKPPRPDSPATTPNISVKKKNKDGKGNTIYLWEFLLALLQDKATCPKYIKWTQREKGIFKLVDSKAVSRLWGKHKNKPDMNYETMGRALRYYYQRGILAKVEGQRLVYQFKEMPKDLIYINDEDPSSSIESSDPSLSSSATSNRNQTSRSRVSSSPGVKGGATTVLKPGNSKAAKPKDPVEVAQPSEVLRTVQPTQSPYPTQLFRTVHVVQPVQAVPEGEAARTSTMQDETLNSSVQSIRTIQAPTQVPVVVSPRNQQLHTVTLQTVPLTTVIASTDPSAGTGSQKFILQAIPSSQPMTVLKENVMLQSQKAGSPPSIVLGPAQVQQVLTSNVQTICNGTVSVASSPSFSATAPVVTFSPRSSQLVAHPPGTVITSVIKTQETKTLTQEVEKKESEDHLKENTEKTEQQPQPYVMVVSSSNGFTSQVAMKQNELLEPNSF
# In short: as §1
# EHF = molecular target: T5, EHF (Homo sapiens, UniProt Q9NZC4 1-300); details: protein: recombinant; tags: N-terminal GST; dsDNA, one strand shown
# T5 sequence: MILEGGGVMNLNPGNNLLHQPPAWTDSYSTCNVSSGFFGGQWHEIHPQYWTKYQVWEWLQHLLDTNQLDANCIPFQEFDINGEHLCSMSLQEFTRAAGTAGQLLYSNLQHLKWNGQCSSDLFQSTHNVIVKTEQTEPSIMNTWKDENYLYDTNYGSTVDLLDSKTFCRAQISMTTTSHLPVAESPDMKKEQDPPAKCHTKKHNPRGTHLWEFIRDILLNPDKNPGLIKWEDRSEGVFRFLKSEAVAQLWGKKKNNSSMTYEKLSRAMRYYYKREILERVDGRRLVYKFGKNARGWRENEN
# In short: as §1
# SPI1 = SPI1 (Homo sapiens, UniProt P17947 1-270); details: protein: recombinant; tags: N-terminal GST; dsDNA, one strand shown
# In short: as §1
# SPIB = SPIB (Homo sapiens, UniProt Q01892 1-262); details: protein: recombinant; tags: N-terminal GST; dsDNA, one strand shown
# Sequence of SPIB (Q01892 whole entry): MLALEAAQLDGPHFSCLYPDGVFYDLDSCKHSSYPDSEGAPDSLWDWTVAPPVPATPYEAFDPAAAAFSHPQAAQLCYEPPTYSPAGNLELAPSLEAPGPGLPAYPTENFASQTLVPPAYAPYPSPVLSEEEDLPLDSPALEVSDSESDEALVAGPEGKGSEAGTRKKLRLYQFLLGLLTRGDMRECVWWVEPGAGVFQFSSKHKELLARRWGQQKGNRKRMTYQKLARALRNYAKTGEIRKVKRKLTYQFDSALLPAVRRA
# In short: as §1
# ELK3 = molecular target: T6, ELK3 (Homo sapiens, UniProt P41970 1-407); details: protein: recombinant; tags: N-terminal GST; dsDNA, one strand shown
# T6 sequence: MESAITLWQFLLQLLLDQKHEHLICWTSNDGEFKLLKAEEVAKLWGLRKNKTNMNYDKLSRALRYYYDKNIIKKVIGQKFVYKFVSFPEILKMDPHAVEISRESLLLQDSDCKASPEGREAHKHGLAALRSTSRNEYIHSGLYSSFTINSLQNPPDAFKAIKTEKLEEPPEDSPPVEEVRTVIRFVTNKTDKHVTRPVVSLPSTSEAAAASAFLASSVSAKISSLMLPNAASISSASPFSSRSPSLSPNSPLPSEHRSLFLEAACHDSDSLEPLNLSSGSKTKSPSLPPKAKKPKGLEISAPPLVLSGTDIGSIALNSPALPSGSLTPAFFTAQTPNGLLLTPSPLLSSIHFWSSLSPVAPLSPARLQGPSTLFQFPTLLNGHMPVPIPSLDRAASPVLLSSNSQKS
# In short: as §1
# FEV = molecular target: T7, FEV (Homo sapiens, UniProt Q99581 1-238); details: protein: recombinant; tags: N-terminal GST; dsDNA, one strand shown
# T7 sequence: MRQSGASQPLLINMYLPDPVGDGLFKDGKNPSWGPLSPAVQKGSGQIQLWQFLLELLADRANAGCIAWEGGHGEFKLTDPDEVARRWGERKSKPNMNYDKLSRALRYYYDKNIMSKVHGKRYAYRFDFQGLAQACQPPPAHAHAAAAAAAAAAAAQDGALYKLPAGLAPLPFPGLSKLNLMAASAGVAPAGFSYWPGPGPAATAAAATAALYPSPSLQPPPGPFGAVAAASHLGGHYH
# In short: as §1
# ETV5 = ETV5 (Homo sapiens, UniProt P41161 1-510); details: protein: recombinant; tags: N-terminal GST; dsDNA, one strand shown
# Sequence of ETV5 (P41161 whole entry): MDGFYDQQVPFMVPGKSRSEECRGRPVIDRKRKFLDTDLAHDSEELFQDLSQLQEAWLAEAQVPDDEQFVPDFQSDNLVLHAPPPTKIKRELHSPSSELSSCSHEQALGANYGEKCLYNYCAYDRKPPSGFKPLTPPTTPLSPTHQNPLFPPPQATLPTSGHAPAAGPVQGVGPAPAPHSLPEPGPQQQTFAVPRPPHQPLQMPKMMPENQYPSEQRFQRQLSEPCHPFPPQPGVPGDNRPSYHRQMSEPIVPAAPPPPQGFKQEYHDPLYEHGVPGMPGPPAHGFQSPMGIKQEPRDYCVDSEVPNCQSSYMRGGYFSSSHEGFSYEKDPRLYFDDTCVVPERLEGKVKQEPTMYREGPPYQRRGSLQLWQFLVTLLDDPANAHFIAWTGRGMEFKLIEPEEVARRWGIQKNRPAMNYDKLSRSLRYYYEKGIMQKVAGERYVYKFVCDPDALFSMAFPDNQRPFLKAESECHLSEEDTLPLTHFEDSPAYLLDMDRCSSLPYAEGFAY
# In short: as §1
# HSF1 = HSF1 (Homo sapiens, UniProt Q00613 1-529); details: protein: recombinant; tags: N-terminal GST; chain copies: 3; dsDNA, one strand shown
# Sequence of HSF1 (Q00613 whole entry): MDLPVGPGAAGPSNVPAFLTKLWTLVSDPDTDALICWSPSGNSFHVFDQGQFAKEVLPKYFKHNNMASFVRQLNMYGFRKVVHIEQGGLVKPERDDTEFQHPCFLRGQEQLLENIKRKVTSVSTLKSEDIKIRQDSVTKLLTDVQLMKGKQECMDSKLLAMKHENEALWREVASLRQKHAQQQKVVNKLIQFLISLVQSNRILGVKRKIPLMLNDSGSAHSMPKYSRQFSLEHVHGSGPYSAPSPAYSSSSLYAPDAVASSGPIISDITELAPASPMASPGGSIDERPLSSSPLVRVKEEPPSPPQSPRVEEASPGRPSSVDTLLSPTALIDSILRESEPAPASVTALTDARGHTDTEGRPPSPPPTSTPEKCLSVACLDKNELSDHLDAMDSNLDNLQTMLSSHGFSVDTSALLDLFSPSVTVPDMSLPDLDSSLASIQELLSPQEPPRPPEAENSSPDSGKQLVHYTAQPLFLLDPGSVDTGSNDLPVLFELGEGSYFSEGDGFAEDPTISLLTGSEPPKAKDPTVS
# In short: as §1
# SPIC = molecular target: T8, SPIC (Homo sapiens, UniProt Q8N5J4 1-248); details: protein: recombinant; tags: N-terminal GST; dsDNA, one strand shown
# T8 sequence: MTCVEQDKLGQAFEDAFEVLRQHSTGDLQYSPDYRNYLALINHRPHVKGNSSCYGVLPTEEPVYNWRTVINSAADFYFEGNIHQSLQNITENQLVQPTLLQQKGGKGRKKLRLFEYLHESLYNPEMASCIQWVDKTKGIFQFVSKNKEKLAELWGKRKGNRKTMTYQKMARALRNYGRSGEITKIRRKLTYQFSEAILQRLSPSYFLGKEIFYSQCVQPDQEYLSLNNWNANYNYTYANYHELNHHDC
# In short: as §1
# ELF4 = ELF4 (Homo sapiens, UniProt Q99607 1-663); details: protein: recombinant; tags: N-terminal GST; dsDNA, one strand shown
# Sequence of ELF4 (Q99607 whole entry): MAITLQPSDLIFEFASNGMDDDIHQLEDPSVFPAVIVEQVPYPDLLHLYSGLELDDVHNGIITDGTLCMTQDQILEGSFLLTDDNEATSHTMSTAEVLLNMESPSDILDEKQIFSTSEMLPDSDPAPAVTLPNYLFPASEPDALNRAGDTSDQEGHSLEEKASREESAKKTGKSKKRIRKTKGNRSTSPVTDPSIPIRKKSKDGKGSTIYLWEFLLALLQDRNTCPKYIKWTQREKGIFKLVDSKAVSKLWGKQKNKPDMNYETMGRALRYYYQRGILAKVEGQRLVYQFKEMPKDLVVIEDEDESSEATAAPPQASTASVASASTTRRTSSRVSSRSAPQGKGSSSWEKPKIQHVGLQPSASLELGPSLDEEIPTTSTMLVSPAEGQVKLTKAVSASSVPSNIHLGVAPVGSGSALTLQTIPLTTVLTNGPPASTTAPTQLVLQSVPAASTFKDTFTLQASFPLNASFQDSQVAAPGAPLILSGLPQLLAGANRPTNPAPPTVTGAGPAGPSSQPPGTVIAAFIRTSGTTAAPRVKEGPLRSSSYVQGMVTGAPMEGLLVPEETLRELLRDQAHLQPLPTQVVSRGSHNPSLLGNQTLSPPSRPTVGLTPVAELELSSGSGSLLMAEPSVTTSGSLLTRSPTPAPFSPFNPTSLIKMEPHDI
# In short: as §1
# ELK4 = molecular target: T9, ELK4 (Homo sapiens, UniProt P28324-2 1-405); details: protein: recombinant; tags: N-terminal GST; dsDNA, one strand shown
# T9 sequence: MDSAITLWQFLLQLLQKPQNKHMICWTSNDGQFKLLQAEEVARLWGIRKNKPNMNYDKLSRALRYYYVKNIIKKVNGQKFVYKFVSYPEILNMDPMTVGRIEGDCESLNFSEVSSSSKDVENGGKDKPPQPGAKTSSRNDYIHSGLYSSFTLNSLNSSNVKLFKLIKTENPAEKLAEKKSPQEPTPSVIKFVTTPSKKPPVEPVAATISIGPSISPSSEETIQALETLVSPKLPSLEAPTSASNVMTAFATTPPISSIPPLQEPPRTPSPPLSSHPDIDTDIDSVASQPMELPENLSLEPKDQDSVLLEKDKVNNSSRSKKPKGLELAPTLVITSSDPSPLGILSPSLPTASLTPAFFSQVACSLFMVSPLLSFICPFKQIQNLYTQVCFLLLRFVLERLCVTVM
# In short: as §1
# ETV2 = molecular target: T10, ETV2 (Homo sapiens, UniProt O00321 1-342); details: protein: recombinant; tags: N-terminal GST; dsDNA, one strand shown
# T10 sequence: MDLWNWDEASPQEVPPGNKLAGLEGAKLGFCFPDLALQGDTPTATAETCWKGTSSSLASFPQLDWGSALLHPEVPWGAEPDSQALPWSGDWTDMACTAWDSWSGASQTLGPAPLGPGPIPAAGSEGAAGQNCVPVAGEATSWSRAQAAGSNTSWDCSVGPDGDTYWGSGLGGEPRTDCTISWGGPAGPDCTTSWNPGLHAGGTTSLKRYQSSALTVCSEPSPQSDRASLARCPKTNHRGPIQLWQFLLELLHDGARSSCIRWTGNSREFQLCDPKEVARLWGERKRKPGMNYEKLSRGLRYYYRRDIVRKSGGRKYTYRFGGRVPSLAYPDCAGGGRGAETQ
# In short: as §1
# CRX = CRX (Homo sapiens, UniProt O43186 1-299); details: protein: recombinant; tags: N-terminal GST; dsDNA, one strand shown
# Sequence of CRX (O43186 whole entry): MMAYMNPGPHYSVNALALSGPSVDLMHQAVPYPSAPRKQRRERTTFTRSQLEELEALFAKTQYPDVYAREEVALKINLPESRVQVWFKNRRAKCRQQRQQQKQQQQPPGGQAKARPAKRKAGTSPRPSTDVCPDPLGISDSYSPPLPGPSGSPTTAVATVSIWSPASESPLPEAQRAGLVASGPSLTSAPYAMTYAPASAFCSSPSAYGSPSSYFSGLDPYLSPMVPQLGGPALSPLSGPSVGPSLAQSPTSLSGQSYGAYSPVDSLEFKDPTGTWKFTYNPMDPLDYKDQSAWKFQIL
# In short: as §1
# ETV1 = ETV1 (Homo sapiens, UniProt P50549 1-477); details: protein: recombinant; tags: N-terminal GST; dsDNA, one strand shown
# Sequence of ETV1 (P50549 whole entry): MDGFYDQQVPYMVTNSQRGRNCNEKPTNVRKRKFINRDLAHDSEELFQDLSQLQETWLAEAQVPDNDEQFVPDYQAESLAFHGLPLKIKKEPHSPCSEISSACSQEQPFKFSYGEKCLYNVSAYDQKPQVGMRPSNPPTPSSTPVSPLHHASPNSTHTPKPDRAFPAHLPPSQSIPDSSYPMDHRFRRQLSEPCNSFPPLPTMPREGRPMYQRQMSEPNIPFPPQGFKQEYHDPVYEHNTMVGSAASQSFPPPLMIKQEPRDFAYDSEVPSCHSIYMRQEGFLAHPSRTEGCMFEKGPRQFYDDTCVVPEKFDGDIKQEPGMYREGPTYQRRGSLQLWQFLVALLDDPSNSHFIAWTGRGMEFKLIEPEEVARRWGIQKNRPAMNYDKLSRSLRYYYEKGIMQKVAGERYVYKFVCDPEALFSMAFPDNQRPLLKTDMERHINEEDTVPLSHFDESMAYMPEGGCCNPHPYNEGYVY
# In short: as §1
sequence,measurement,setting,value
TTTCGC,binding signal,FLI1,"1.11 fold enrichment (6-mer frequency, TF over GST control)"
same,binding signal,ELK1,"1.12 fold enrichment (6-mer frequency, TF over GST control)"
same,binding signal,GABPA,"1.06 fold enrichment (6-mer frequency, TF over GST control)"
same,binding signal,ERG,"1.02 fold enrichment (6-mer frequency, TF over GST control)"
same,binding signal,ELF1,"1.13 fold enrichment (6-mer frequency, TF over GST control)"
same,binding signal,EHF,"1.2 fold enrichment (6-mer frequency, TF over GST control)"
same,binding signal,SPI1,"1.13 fold enrichment (6-mer frequency, TF over GST control)"
same,binding signal,SPIB,"1.2 fold enrichment (6-mer frequency, TF over GST control)"
same,binding signal,ELK3,"1.14 fold enrichment (6-mer frequency, TF over GST control)"
same,binding signal,FEV,"1.16 fold enrichment (6-mer frequency, TF over GST control)"
same,binding signal,ETV5,"1.08 fold enrichment (6-mer frequency, TF over GST control)"
same,binding signal,HSF1,"1.32 fold enrichment (6-mer frequency, TF over GST control)"
same,binding signal,SPIC,"1.2 fold enrichment (6-mer frequency, TF over GST control)"
same,binding signal,ELF4,"1.08 fold enrichment (6-mer frequency, TF over GST control)"
same,binding signal,ELK4,"1.24 fold enrichment (6-mer frequency, TF over GST control)"
same,binding signal,ETV2,"1.39 fold enrichment (6-mer frequency, TF over GST control)"
same,binding signal,CRX,"1.19 fold enrichment (6-mer frequency, TF over GST control)"
same,binding signal,ETV1,"1.09 fold enrichment (6-mer frequency, TF over GST control)"
